Assay [1] in a line: qHTS assay for small molecule agonists of the p53 signaling pathway (AID 651631; calls by dose curve; note: nearly all actives have a fitted effect of over 15% in size; note: potency is the fitted concentration of half-maximal effect). Summed up:
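We treat p53RE-bla HCT-116 cells with compounds for 16 h at 37 °C, add LiveBLAzer B/G FRET substrate for 2 h at room temperature, and measure fluorescence intensity.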

Assay [2] can be described thus: qHTS assay for small molecules that induce genotoxicity in human embryonic kidney cells expressing luciferase-tagged ATAD5 (AID 651632). Note: nearly all actives have a fitted effect of over 15% in size. Summed up: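 DMSO vehicle served as the control. HEK293T reporter cells, 16 hr at 37C, then 30 min Amplite at room temperature; ATAD5 induction is measured as luciferase activity.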
A short description of assay [3]: qHTS assay for small molecule agonists of the p53 signaling pathway - cell viability (AID 651633; calls by dose curve; note: nearly all actives have a fitted effect of over 30% in size; note: potency is the fitted concentration of half-maximal effect). The essentials: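 p53RE-bla cells were treated with compound for 16 hours at 37 C. Cytotoxicity was then measured as CellTiter-Glo luminescence after 30 min at room temperature.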
The nature of assay [4]: qHTS assay for small molecules that induce genotoxicity in human embryonic kidney cells expressing luciferase-tagged ATAD5 - cell viability (AID 651634; calls by dose curve; note: nearly all actives have a fitted effect of over 25% in size). The essentials: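 Here HEK293T cells with the ATAD5 luciferase reporter are incubated with test compounds for 15.5 hr, and cytotoxicity is then gauged by measuring protease activity in live cells using fluorescence.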
A short description of assay [5]: qHTS assay for small molecule disruptors of the mitochondrial membrane potential - cell viability (AID 720634; calls by dose curve; note: nearly all actives have a fitted effect of over 20% in size; note: potency is the fitted concentration of half-maximal effect). Summed up:
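Viability of HepG2 cells is scored from ATP content by luminescence; cells are exposed to compound for 1 hr at 37 C and 5% CO2, then dosed with m-MPI dye before the CellTiter-Glo reagent.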

The nature of assay [6]: qHTS assay for small molecule disruptors of the mitochondrial membrane potential (AID 720635). Note: potency is the fitted concentration of half-maximal effect. Summed up: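 HepG2 cells exposed to compound 1 hr at 37C, then Mito-MPS dye 30 min. Ratio read of aggregate (540/590 nm) versus monomer (490/535 nm) fluorescence.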
Assay [7] in a line: qHTS assay to test for compound auto fluorescence at 590 nm (red) in HepG2 cells (AID 720674). Summed up: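 Fluorescence at 590 nm emission following 540 nm excitation was recorded from HepG2 wells one hour after compound transfer, with DMSO-only wells as vehicle and Rose Bengal sodium equivalency as the scale.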
Assay [8] in a line: qHTS assay to test for compound auto fluorescence at 535 nm (green) in HepG2 cells (AID 720675).
Assay [9] in a line: qHTS assay to test for compound auto fluorescence at 460 nm (blue) in HEK293 cells (AID 720678). Summed up: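 HEK293 cells (2,000/well, medium with 10% dialyzed FBS) attached 4-5 hr, then exposed to compound overnight at 37C, 5% CO2. Blue fluorescence read at 405/460 nm, with triamterene as reference fluorophore.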
Assay [10] can be described thus: qHTS assay to test for compound auto fluorescence at 590 nm (red) in HEK293 cells (AID 720679). The essentials: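 HEK293 cells (2,000/well, 10% dialyzed FBS) attached 4-5 hr, then dosed with compound or DMSO and incubated overnight at 37C, 5% CO2. Red fluorescence read at 540/590 nm, Rose Bengal sodium as reference fluorophore.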
The nature of assay [11]: qHTS assay to test for compound auto fluorescence at 535 nm (green) in HEK293 cells (AID 720680).
A short description of assay [12]: qHTS assay to test for compound auto fluorescence at 460 nm (blue) in HEK293 cell free culture (AID 720681). Summed up:
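Compounds were added to cell-free DMEM with 10% FBS and fluorescence read directly. The blue channel used 405 nm excitation and 460 nm emission, with triamterene as the reference fluorophore.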

A short description of assay [13]: qHTS assay to test for compound auto fluorescence at 535 nm (green) in HEK293 cell free culture (AID 720682). The essentials:
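Green-channel intensity (Ex/Em 485/535 nm) was recorded from compound-treated wells containing only DMEM with 10% FBS. Fluorescein provided the equivalency standard.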

A short description of assay [14]: qHTS assay to test for compound auto fluorescence at 590 nm (red) in HEK293 cell free culture (AID 720683). The essentials: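 Cell-free wells of DMEM with 10% FBS received compound, and intrinsic fluorescence was read at excitation/emission 540/590 nm. Values expressed as equivalence to Rose Bengal sodium.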
The nature of assay [15]: qHTS assay to test for compound auto fluorescence at 590 nm (red) in HepG2 cell free culture (AID 720684). Summed up:
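Auto fluorescence equivalency versus Rose Bengal sodium, red channel Ex/Em 540/590 nm; compounds in cell-free MEM/10% FBS; DMSO vehicle control.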

The nature of assay [16]: qHTS assay to test for compound auto fluorescence at 460 nm (blue) in HepG2 cell free culture (AID 720685). Summed up:
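Cell-free plates of MEM plus 10% FBS received 23 nL compound or DMSO vehicle; blue-channel (405/460 nm) intensity scored against triamterene as reference fluorophore.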

Assay [17] in a line: qHTS assay to test for compound auto fluorescence at 535 nm (green) in HepG2 cell free culture (AID 720686).
Assay [18] in a line: qHTS assay to test for compound auto fluorescence at 460 nm (blue) in HepG2 cells (AID 720687). Summed up:
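HepG2 cells in MEM with 10% FBS, attached overnight at 37 C, were exposed to compound or DMSO for 1 hr at 37 C, 5% CO2. Blue fluorescence was read at 405/460 nm, with triamterene as reference fluorophore.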

The target in assay [19] is Glucocorticoid receptor (Homo sapiens) (UniProt P04150). Nature of the assay: qHTS assay to identify small molecule agonists of the glucocorticoid receptor (GR) signaling pathway (AID 720691; active = well fitted activation curve with a large enough effect in the signal ratio in the repeat runs, not every such curve was filed as active; the % refers to the signal ratio). Summed up: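 Compounds in DMSO, alongside positive controls, were added to GR-bla HeLa reporter cells and incubated 18 h at 37 C; GRE-driven beta-lactamase was detected by fluorescence after 2 h with FRET substrate at room temperature.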
Chain of Glucocorticoid receptor (Homo sapiens) (P04150 whole entry, looked up): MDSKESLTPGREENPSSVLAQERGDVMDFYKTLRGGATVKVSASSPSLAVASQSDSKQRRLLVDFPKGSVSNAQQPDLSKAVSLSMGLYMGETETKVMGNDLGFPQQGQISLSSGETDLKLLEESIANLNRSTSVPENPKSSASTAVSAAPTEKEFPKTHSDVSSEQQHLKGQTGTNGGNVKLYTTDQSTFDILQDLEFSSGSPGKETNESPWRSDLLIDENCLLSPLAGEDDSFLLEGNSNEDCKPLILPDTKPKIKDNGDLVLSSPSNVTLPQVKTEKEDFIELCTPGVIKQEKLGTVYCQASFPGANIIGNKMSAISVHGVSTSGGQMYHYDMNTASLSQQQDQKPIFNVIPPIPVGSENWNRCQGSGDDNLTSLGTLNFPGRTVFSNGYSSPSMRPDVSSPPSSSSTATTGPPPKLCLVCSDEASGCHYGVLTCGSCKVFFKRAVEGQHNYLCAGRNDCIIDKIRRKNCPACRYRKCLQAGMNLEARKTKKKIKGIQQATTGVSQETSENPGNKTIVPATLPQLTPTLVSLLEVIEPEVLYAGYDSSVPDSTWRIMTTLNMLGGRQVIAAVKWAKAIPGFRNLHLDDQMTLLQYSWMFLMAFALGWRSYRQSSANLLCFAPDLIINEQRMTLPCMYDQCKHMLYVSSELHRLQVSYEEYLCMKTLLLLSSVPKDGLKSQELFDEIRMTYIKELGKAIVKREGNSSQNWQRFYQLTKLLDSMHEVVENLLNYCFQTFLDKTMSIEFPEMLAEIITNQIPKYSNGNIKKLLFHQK

Assay [20] has the same target. Nature of the assay: qHTS assay to identify small molecule antagonists of the glucocorticoid receptor (GR) signaling pathway (AID 720692; active = well fitted inhibition curve with a large enough effect in the signal ratio in the repeat runs, not every such curve was filed as active; the % refers to the signal ratio). Summed up: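 In a 1536-well cell format, compounds were added 4 h after seeding GR-bla HeLa cells, together with dexamethasone at 5 nM final; reporter activity was measured by FRET-substrate fluorescence following 18 h at 37 C.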

Where “and” joins values, the source holds several entries; their conditions need not be identical. Equal values may be shown once. Inconclusive results are not listed. The source holds several records for some structures; these can differ, active in one and inactive in another. Calls of active or inactive are those of the source. Unless noted, calls come from the whole dose curve; as a rule, active = well fitted curve in the direction sought with a large enough effect in the repeat runs; inconclusive = weak or mixed curves; inactive = no such curve, though single readings can be large; an effect the other way counts as inactive or inconclusive.
% is set by controls: 0 for no effect and ±100 for the full control effect.

Regarding `O=C(O)CCc1ccccc1`, the Potency entry in assay [1], in [2], in assay [3], in assay [4], in assay [5] and in assay [6] was “inactive” each time. Besides, the Potency entry in assay [8], in assay [9], in assay [11], in [12], in assay [13] and in assay [16] was “inactive” each time. For the same compound, the Potency entry in assay [17], in assay [18], in [19] and in assay [20] was “inactive” in each case. For the same compound, the result in [7], in assay [10], in assay [14] and in [15] was inactive.

As for `NCCCCCC(=O)O`, the Potency result in [1], in assay [3], in [4], in [5], in assay [6] and in [19] was “inactive” each time. For the same compound, the fluorescence, relative to Rose Bengal in assay [7] was -0.673% [at 18.6 µM] (inactive). Also, the fluorescence, % of fluorescein control in assay [8] is 0.0481% [at 18.6 µM] (inactive); in assay [17], -0.0066% [at 18.6 µM] (inactive). Also, the fluorescence, % of triamterene in assay [9] was 0.0733% [at 18.6 µM] (inactive). In [11], the fluorescence, % of fluorescein was -0.0215% [at 18.6 µM] (inactive). The fluorescence, % of fluorescent control was 0.0269% [at 18.6 µM] (inactive) in [12], -0.0259% [at 18.6 µM] (inactive) in [14], 0.0102% [at 18.6 µM] (inactive) in assay [16] and -0.0854% [at 18.6 µM] (inactive) in [18]. The activity change in assay [13] was 0.0558% [at 18.6 µM, stronger effect = higher value] (inactive). The fluorescence, % of Rose Bengal in [15] was 0.496% [at 18.6 µM] (inactive).

For `CCC(CO)(CO)COCC(CC)(CO)CO`, the Potency entry in [1], in assay [2], in [3], in assay [5], in assay [6] and in [8] was “inactive” each time. Besides, the Potency result in [11], in assay [12], in [13], in assay [16], in [17] and in assay [18] was “inactive” throughout. For the same compound, in [19], the Potency entry is “inactive”. Besides, the compound was classed as inactive in assay [7], in assay [14] and in assay [15].

As for `CC1=CC(=O)c2ccccc2C1=O`, the Potency is 38.6 µM (active) in [1]; 24.3 µM (active) in [3]; “inactive and 54.5 µM (active)” in [5]. The Potency result in assay [4], in [8], in [9], in [11], in assay [12] and in [13] was “inactive” in each case. In addition, the Potency result in assay [17] and in assay [19] was “inactive” each time. Also, the compound was called inactive in [7], in [10] and in assay [14].

For `CNC1(C)C2CCC(C2)C1(C)C` (centres undefined), the Potency result in [1], in assay [3], in assay [4], in [5], in assay [6] and in assay [8] was “inactive” each time. The Potency result in assay [9], in [11], in assay [12], in assay [13], in assay [16] and in assay [17] was “inactive” each time. Further, the Potency entry in assay [18], in assay [19] and in assay [20] was “inactive” in each case. Besides, the result in [7], in [10] and in assay [14] was inactive.

In the case of `NC(N)=Nc1nc(CSCC/C(N)=N/S(N)(=O)=O)cs1`, the Potency entry in [1], in [2], in assay [3], in [5], in [6] and in assay [8] was “inactive” throughout. For the same compound, the Potency entry in assay [9], in assay [11], in assay [12], in assay [13], in assay [16] and in [17] was “inactive” throughout. In addition, the Potency entry in assay [19] and in assay [20] was “inactive” in each case. For the same compound, the compound was classed as inactive in assay [7], in assay [14] and in [15].

For the compound `Cc1cc(C(C)(C)C)c(O)c(C(C)(C)C)c1`, the Potency result in [1], in [3], in assay [4], in assay [5], in assay [8] and in [9] was “inactive” in each case. In addition, the Potency result in assay [11], in assay [12], in [13], in assay [16], in [17] and in assay [18] was “inactive” in each case. Besides, the Potency entry in assay [19] is “inactive”. Further, the Potency in [6] was 48.7 µM (active) and 24.3 µM (active). Moreover, the call in assay [7], in assay [14] and in assay [15] was inactive.

For the origin of these results see PubChem BioAssay (Tox21).
